GluA2 TARP mod: modulators of GluA2-stargazin AMPA receptor complexes, primary screen, cell-based, membrane potential dye; calls only at 30 µM; Voltage-dependent calcium channel gamma-2 subunit (Mus musculus) + Glutamate receptor 2 …; AID 1259245, 2017; hit rate 3.5% among 40,000; HEK293 GluA2+stargazin, membrane potential dye (FDSS), glutamate EC50; hits were called plate by plate, in both directions;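 active means any of four per-well response measures lying three or more SD from its plate-wide compound average, in either direction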
GIRK2 act: activators of NPY4-receptor-primed GIRK2 channels, summary, cell-based, HEK293, thallium flux | AID 1259324, 2017 | 34,000 tested, under 10 active | HEK293 GIRK2/NPY4 cells, thallium flux fluorescence | activation (% efficacy), % for hits at 37.5 µM;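 active means primary screen hit, no activity in plain HEK293 cells, and in GIRK2-only cells above 5% efficacy rising with concentration; inactive means the rest, including fluorescent compounds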;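 further: efficacy is normalized control-subtracted fluorescence 15 s after thallium addition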
Of the large screens only hits and unclear results are named; the others gave an inactive call. Only a selection was taken, and hits are over-represented in it overall.

COc1ccccc1CNC(=O)c1ccc(S(=O)(=O)c2ccc(C)c(C)c2)nc1	none
CCc1cccc2sc(N3CCN(C(=O)CS(=O)(=O)Cc4ccccc4)CC3)nc12	none
Cc1cc(=O)oc2cc(OCC3CCNCC3)ccc12	GluA2 TARP mod active
COc1nn(C)cc1C(=O)NCC(=O)NCC(F)(F)F	none
O=C1c2ccc(-n3c(=O)c4ccccc4c4ccccc4c3=O)cc2C(=O)N1c1ccccc1	none (no result: GIRK2 act)
COc1cc(/C=C2\SC(=S)N(c3ccc4c(c3)OCO4)C2=O)cc(OC)c1OC	none (no result: GIRK2 act)
Cc1ccc(-c2nnc(CN3CCN(Cc4ccccc4)CC3)o2)cc1	none
COc1ccc(S(=O)(=O)Nc2nc(C(=O)Nc3ccc(Cl)cc3)cs2)cc1	none
COc1ccc(OC)c(-c2nnc(NC(=O)c3ccnn3C)o2)c1	none (no result: GluA2 TARP mod)
N#Cc1ccc(NC(=O)CSc2ncc(S(=O)(=O)c3cccs3)c(N)n2)cc1	GluA2 TARP mod active
COc1ccc(-c2noc(C3CCN(S(=O)(=O)c4ccc(Cl)cc4)CC3)n2)cc1	none
O=C(c1ccc([N+](=O)[O-])s1)N(CCN1CCOCC1)c1nc2c(F)cccc2s1	none
COc1cc(NS(=O)(=O)c2ccc(F)cc2)ccc1N1CCCCC1=O	none
COc1ccc(S(=O)(=O)CC(=O)Nc2cccc3ccccc23)cc1	none
O=C(CSc1nc(-c2ccco2)cc(C(F)(F)F)n1)N1CCSCC1	none (no result: GIRK2 act)
COc1cc(/C=C2\SC(=S)N(c3cccc(C)c3C)C2=O)ccc1O	GluA2 TARP mod active (no result: GIRK2 act)
CC(c1ccccc1)N1C(=O)CC(N2CCOCC2)C1=O (centres undefined)	GluA2 TARP mod active (no result: GIRK2 act)
Cc1ccc(S(=O)(=O)CCCC(=O)N(Cc2ccccc2)Cc2ccccc2)cc1	GluA2 TARP mod active
O=C(CSCc1ccccc1)Nc1ccc2sccc2c1	none
Cn1c2c(c(=O)[nH]c1=O)C(c1ccco1)NC(=O)N2 (centres undefined)	none
COc1ccc(C)c2sc(N(CCN3CCOCC3)C(=O)c3ccccc3)nc12	none (no result: GIRK2 act)
CCS(=O)(=O)c1ccc(CC(=O)N2CCN(c3ccccc3)CC2)cc1	none (no result: GIRK2 act)
Cc1ccc(CSc2nc(CC(=O)NCCC3=CCCCC3)cs2)cc1	GluA2 TARP mod active
CC(C)c1nnc(C2CCN(S(=O)(=O)c3cccnc3)CC2)o1	none
CC(C(=O)N1CCN(c2cccc(Cl)c2)CC1)c1ccc([N+](=O)[O-])cc1 (centres undefined)	GluA2 TARP mod active (no result: GIRK2 act)
Cc1nn(C2CCS(=O)(=O)C2)c(C)c1CC(=O)Nc1cccnc1 (centres undefined)	none
COc1ccc(-n2c(=O)c3ccccc3n(CC(=O)N3CCC(C)CC3)c2=O)cc1	none (no result: GIRK2 act)
O=C(Nc1c2c(nn1-c1cccc(Cl)c1)CS(=O)C2)C1CCCCC1 (centres undefined)	GluA2 TARP mod active
O=S(=O)(c1cccs1)N1CCC(Cn2c(C(F)(F)F)nc3ccccc32)CC1	GluA2 TARP mod active
CCCc1c(C(=O)NC2CCCC2)nnn1-c1ccc(Cl)cc1	GluA2 TARP mod active
COc1cc(NC(=O)Nc2ccccc2)ccc1N1CCCCC1=O	none
CCCC(=O)N(CCN1CCOCC1)c1nc2cc(OC)ccc2s1	GluA2 TARP mod active
O=C(CCCS(=O)(=O)c1ccccc1)Nc1nc2c(Cl)cccc2s1	none
COc1ccc(N(Cc2cccc(Cl)c2)S(=O)(=O)c2ccc3nncn3c2)cc1	none
O=C(c1nc2ccccc2s1)N(CCc1ccccc1)Cc1ccccn1	GluA2 TARP mod active
COc1cc2cc(CNc3ccccc3)c(=O)n(CC(=O)Nc3ccc4c(c3)OCO4)c2cc1OC	GluA2 TARP mod active (no result: GIRK2 act)
CNC(=O)Cc1csc(NC(=O)c2csc(Nc3ccccc3)n2)n1	none (no result: GluA2 TARP mod)
CCCCOc1ccc(S(=O)(=O)NCCn2nc(-c3ccncc3)ccc2=O)cc1	none (no result: GluA2 TARP mod)
O=C(Nc1ccc(Cl)cc1)c1ccc(=O)n(Cc2cccc(Cl)c2)c1	none
CCS(=O)(=O)c1ccc(CC(=O)N(Cc2ccccn2)c2nc3ccccc3s2)cc1	none (no result: GIRK2 act)
CCC(C)NC(=O)Cn1cnc2c(sc3nc(C)cc(C)c32)c1=O (centres undefined)	GluA2 TARP mod active
O=C(COc1ccc(Cl)cc1Cl)NCC1CCN(Cc2cccs2)CC1	none (no result: GluA2 TARP mod)
O=C1c2ccccc2C(=O)N1CCS(=O)(=O)NCCc1c[nH]c2ccccc12	none
O=S(=O)(Nc1ccc2c(c1)OCCO2)c1c(Cl)cccc1Cl	none
CCCc1nnsc1C(=O)N1CCN(Cc2nc(-c3ccc(F)cc3)cs2)CC1	GluA2 TARP mod active
CCc1nc2sc(C(c3ccccc3F)N3CCN(Cc4ccccc4)CC3)c(O)n2n1 (centres undefined)	none (no result: GIRK2 act)
O=C(CSC1CCCC1)N1CCN(c2ccc(-c3ccco3)nn2)CC1	none
Cc1csc(-c2cc3ccc(OC(=O)CCCCl)cc3oc2=O)n1	GluA2 TARP mod active (no result: GIRK2 act)
Cc1ccc(NC(=O)Cn2c(=O)n(C3CC3)c(=O)c3nscc32)c(C)c1	none

Bioassay records deposited in PubChem by several laboratories.
